A number with no mark means an inactive call. Records with an inconclusive call do not appear. Where a call stands in place of a potency, no number is given. Activity calls are given as the source filed them. The call rests on the fitted dose curve.

Sequence of Muscarinic acetylcholine receptor M1 (Homo sapiens) (P11229 whole entry, looked up): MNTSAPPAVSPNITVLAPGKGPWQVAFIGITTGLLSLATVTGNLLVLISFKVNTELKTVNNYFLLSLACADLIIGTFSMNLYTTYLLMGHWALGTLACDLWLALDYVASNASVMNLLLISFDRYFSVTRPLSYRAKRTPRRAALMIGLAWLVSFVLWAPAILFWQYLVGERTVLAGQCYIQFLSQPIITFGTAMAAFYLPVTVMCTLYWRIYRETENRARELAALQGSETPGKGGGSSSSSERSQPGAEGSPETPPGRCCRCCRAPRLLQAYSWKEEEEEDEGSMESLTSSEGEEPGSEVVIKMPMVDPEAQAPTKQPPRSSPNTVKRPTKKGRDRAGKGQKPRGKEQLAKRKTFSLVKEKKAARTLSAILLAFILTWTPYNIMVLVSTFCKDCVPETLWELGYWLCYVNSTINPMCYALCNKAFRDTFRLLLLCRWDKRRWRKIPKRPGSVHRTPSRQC

The first assay deals with Muscarinic acetylcholine receptor M1 (Homo sapiens) (UniProt P11229). In words: Cholinergic receptor muscarinic 1 (CHRM1) small molecule antagonists, cell-based qHTS assay (AID 1963588). Further: nearly all actives have a fitted effect of over 40% in size. As to conditions: CHRM1-CHO antagonist mode, calcium flux fluorescence; series mostly up to 61.5 µM. The essentials:
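CHRM1-CHO calcium-flux assay, antagonist mode. Cells were seeded 18 h, dye-loaded 1 h at 37 C and given compound for 5 min at RT, then acetylcholine was added at 50nM. FDSS fluorescence was read 3 min; 15 concentrations, three runs.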
On the technique in general: Quantitative high-throughput screening tests each substance at several concentrations.
Take `CC(C)OCC1CO1` (stereo unspecified): the Potency entry was “inactive”.

For the compound `CCCCCCC(CO)CCCC` (stereo unspecified), the Potency entry is “inactive”.

As to `S=C(SSSSSSC(=S)N1CCCCC1)N1CCCCC1`, the activity, negative = inhibition is -12.9% [at 12.6 µM].

On to `CO[Si](CCCS)(OC)OC`, for which the Potency entry was “inactive”.

In the case of `NC(=O)C(=O)N/N=C/c1ccc([N+](=O)[O-])o1`, the Potency entry is “inactive”.

For the compound `CC(C)OC(=O)C(C(=O)OC(C)C)=C1SC=CS1`, the Potency entry was “inactive”.

As to `O=S(O)O`, the activity, negative = inhibition was 27.3% [at 12.6 µM].

As to `O=C1O[C@@H]2[C@@H](O)[C@H](O)O[C@@H]2[C@H]1O`, the Potency entry is “inactive”.

Take `CCc1ccc(CC)cc1`: the Potency result is “inactive”.

`CC(C)(C)N(CCO)CCO`: the Potency result was “inactive”.

Turning to `O=CCCc1ccccc1`, the Potency entry was “inactive”.

Consider `Cc1oc(-c2ccccc2)nc1CCC(=O)c1ccc(CC2SC(=O)NC2=O)cc1` (stereo unspecified), for which the Potency entry was “inactive”.

Consider `CCCCNc1ccc(NCCCC)c2c1C(=O)c1ccccc1C2=O`, for which the activity, negative = inhibition is 4.22% [at 12.6 µM].

`O=C(O)c1ccncc1`: the Potency result was “inactive”.

Consider `Clc1cc(Cl)c(-c2c(Cl)c(Cl)cc(Cl)c2Cl)cc1Cl`, for which the Potency result was “inactive”.

With `CC(=O)N(CC(O)CN(C(C)=O)c1c(I)c(C(=O)NCC(O)CO)c(I)c(C(=O)NCC(O)CO)c1I)c1c(I)c(C(=O)NCC(O)CO)c(I)c(C(=O)NCC(O)CO)c1I` (stereo unspecified), the Potency entry is “inactive”.

In the case of `CCCCCCCCCCCCS(=O)(=O)Cl`, the activity, negative = inhibition is 0.609% [at 12.6 µM].

In the case of `CC/C=C\CCOC(=O)c1ccccc1`, the Potency entry was “inactive”.

Take `Clc1ccnc(Cl)n1`: the Potency result is “inactive”.

On to `OCC(CO)(CO)COCC(CO)(CO)CO`, for which the Potency result was “inactive”.

As for `OCc1ccccn1`, the Potency entry is “inactive”.

Take `CCCCC`: the Potency result is “inactive”.

For the compound `Cc1ccc2c(c1)c1c3n2CCNC3CCC1` (stereo unspecified), the Potency entry is “inactive”.

Regarding `CCOc1ccccc1N`, the Potency result is “inactive”.

`CC(C(=O)O)c1ccc(C(=O)c2ccccc2)s1` (stereo unspecified): the Potency entry is “inactive”.

For the compound `CCCCCCC(=O)OCC`, the Potency result was “inactive”.

`NS(=O)(=O)c1cc(C(=O)NN2C[C@H]3[C@H]4CCC(C4)[C@H]3C2)ccc1Cl`: the Potency result was “inactive”.

Consider `CC1(C)S[C@@H]2[C@H](NC(=O)C(C(=O)O)c3ccccc3)C(=O)N2[C@H]1C(=O)O` (stereo partly specified), for which the Potency entry is “inactive”.

With `CCCCCCCC1CCCC1=O` (stereo unspecified), the Potency result is “inactive”.

The target is the same in a further assay. In words: Cholinergic receptor muscarinic 1 (CHRM1) small molecule agonists, cell-based qHTS assay (AID 1963589). Further: nearly all actives have a fitted effect of over 35% in size. The settings on record: CHRM1-CHO cells, agonist mode, calcium flux fluorescence; series mostly up to 76.8 µM. Summed up:
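CHO cells stably expressing human CHRM1 were loaded with calcium dye for 1 h at 37 C, then compound was added in agonist mode. Intracellular calcium fluorescence was followed kinetically at 1 s intervals. Fifteen concentrations were tested in three independent runs.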
Consider `CC(C)OCC1CO1` (stereo unspecified), for which the Potency entry is “inactive”.

For `CCCCCCC(CO)CCCC` (stereo unspecified), the Potency entry is “inactive”.

As for `S=C(SSSSSSC(=S)N1CCCCC1)N1CCCCC1`, the activation was 2.41% [at 15.8 µM].

As for `CO[Si](CCCS)(OC)OC`, the Potency entry was “inactive”.

Turning to `NC(=O)C(=O)N/N=C/c1ccc([N+](=O)[O-])o1`, the Potency result is “inactive”.

`O=C(CCCN1CCC(O)(c2ccc(Br)cc2)CC1)c1ccc(F)cc1`: the Potency result is “inactive”.

In the case of `CC(C)OC(=O)C(C(=O)OC(C)C)=C1SC=CS1`, the Potency result is “inactive”.

For `O=S(O)O`, the activation is 0.709% [at 15.8 µM].

Turning to `O=C1O[C@@H]2[C@@H](O)[C@H](O)O[C@@H]2[C@H]1O`, the Potency result is “inactive”.

On to `CCc1ccc(CC)cc1`, for which the Potency entry was “inactive”.

On to `CC(C)(C)N(CCO)CCO`, for which the Potency result was “inactive”.

On to `O=CCCc1ccccc1`, for which the Potency entry was “inactive”.

As to `Cc1oc(-c2ccccc2)nc1CCC(=O)c1ccc(CC2SC(=O)NC2=O)cc1` (stereo unspecified), the Potency result was “inactive”.

Consider `CCCCNc1ccc(NCCCC)c2c1C(=O)c1ccccc1C2=O`, for which the activation was -0.373% [at 15.8 µM].

On to `O=C(O)c1ccncc1`, for which the Potency entry is “inactive”.

On to `CC(=O)N(CC(O)CN(C(C)=O)c1c(I)c(C(=O)NCC(O)CO)c(I)c(C(=O)NCC(O)CO)c1I)c1c(I)c(C(=O)NCC(O)CO)c(I)c(C(=O)NCC(O)CO)c1I` (stereo unspecified), for which the Potency result was “inactive”.

As to `CCCCCCCCCCCCS(=O)(=O)Cl`, the activation was 0.179% [at 15.8 µM].

For the compound `CC/C=C\CCOC(=O)c1ccccc1`, the Potency entry was “inactive”.

With `CCc1cc(Cc2cc(CC)cc(C(C)(C)C)c2O)c(O)c(C(C)(C)C)c1`, the Potency result is “inactive”.

On to `Clc1ccnc(Cl)n1`, for which the Potency result is “inactive”.

Turning to `OCC(CO)(CO)COCC(CO)(CO)CO`, the Potency result was “inactive”.

In the case of `OCc1ccccn1`, the Potency entry was “inactive”.

For the compound `CCOC(=O)/C=C/C(=O)O`, the Potency entry is “inactive”.

With `CCCCC`, the Potency result was “inactive”.

Turning to `Cc1ccc2c(c1)c1c3n2CCNC3CCC1` (stereo unspecified), the Potency entry is “inactive”.

`CCOc1ccccc1N`: the Potency result is “inactive”.

Regarding `CC(C(=O)O)c1ccc(C(=O)c2ccccc2)s1` (stereo unspecified), the Potency result was “inactive”.

Turning to `CCCCCCC(=O)OCC`, the Potency result was “inactive”.

Take `NS(=O)(=O)c1cc(C(=O)NN2C[C@H]3[C@H]4CCC(C4)[C@H]3C2)ccc1Cl`: the Potency result is “inactive”.

For the compound `CC1(C)S[C@@H]2[C@H](NC(=O)C(C(=O)O)c3ccccc3)C(=O)N2[C@H]1C(=O)O` (stereo partly specified), the Potency entry was “inactive”.

Regarding `CC(CC(C#N)(c1ccccc1)C(C)C)N(C)C` (stereo unspecified), the Potency entry was “inactive”.

As to `C=CCCCC`, the Potency entry was “inactive”.

For the origin of these results see PubChem BioAssay (Tox21).
